In PubChem BioAssay (NCI):
Compounds without any hit were thinned out: in the full panel of roughly 83,000, 20% have a hit.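 Results are percent growth after 48 hours of single-concentration exposure. 100 means growth as in untreated cells, lower positive values show inhibition; negative values down to -100 show cell death.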 Values without a mark were called inactive. Activity calls are given as the source filed them. How the source made its calls: active means growth percent below 10; inactive means the rest.

Key:
Assay in all cases: NCI-60 one-dose screen, 48 h (100 = growth as untreated, 0 = no growth, -100 = all killed)
Conditions in all cases: 10 µM unless noted
SK-MEL-2 melanoma = system: SK-MEL-2 melanoma
EKVX NSCLC = system: EKVX NSCLC
SN12C renal = system: SN12C renal
UO-31 renal = system: UO-31 renal
TK-10 renal = system: TK-10 renal
ACHN renal = system: ACHN renal
CAKI-1 renal = system: CAKI-1 renal
A498 renal = system: A498 renal
CCRF-CEM leukemia = system: CCRF-CEM leukemia
MOLT-4 leukemia = system: MOLT-4 leukemia

| Compound | growth (SK-MEL-2 melanoma) | growth (EKVX NSCLC) | growth (SN12C renal) | growth (UO-31 renal) | growth (TK-10 renal) | growth (ACHN renal) | growth (CAKI-1 renal) | growth (A498 renal) | growth (CCRF-CEM leukemia) | growth (MOLT-4 leukemia) |
| --- | --- | --- | --- | --- | --- | --- | --- | --- | --- | --- |
| O=C1c2ccccc2C(=O)c2c1ccc1[nH]c(-c3cccs3)nc21 | 107% | 71.7% | 73.4% | 58.6% | 87.3% | 66.5% | 82% | 96.5% | 88.4% | 70.1% |
| CC(=O)Nc1ccc(S(=O)(=O)Nc2cccc(-c3nc(-c4ccc(NC(=O)c5cccnc5)cc4Cl)no3)c2)cc1 | 35.9% | 54.3% | 41.3% | 82.9% | 69.9% | 81.2% | 90.6% | 36.9% | 23.3% | 25.8% |
| COc1cc(C=Nc2oc(-c3ccccc3)c(-c3ccccc3)c2C#N)cc(CN2CCCCC2)c1O | 103% | 95% | 99.5% | 73.6% | 107% | 99.6% | 86.6% | 72.3% | 101% | 86.8% |
| O=C1/C(=C/C(Cl)=C/c2ccccc2)SC(=S)N1CCc1ccc(O)cc1 | 12.8% | 11% | 6.85% (active) | -84.5% (active) | 16.8% | -73.4% (active) | -15.7% (active) | -0.593% (active) | 9.68% (active) | 9.33% (active) |
| C=C(C)[C@@H]1CC[C@]2(C(N)=O)CC[C@]3(C)[C@H](CC[C@@H]4[C@@]5(C)C/C(=C/c6ccco6)C(=O)C(C)(C)[C@@H]5CC[C@]43C)[C@@H]12 | 99.5% | 89.8% | 96.1% | 84.4% | 105% | 84.4% | 59% | 104% | 93.4% | 79.7% |
| CON1C(=O)CC[C@]2(C)[C@H]3CC[C@@H]4C([C@@]5(C)CCC(=O)O5)CC[C@@]4(C)[C@]3(C)CC[C@H]2C1(C)C (some centres not stated) | 94.6% | 93.3% | 95.2% | 94.4% | 97.8% | 96.6% | 75.7% | 99.6% | 96.9% | 90.6% |
| CSc1nc(NCCO)c(C#N)c(-c2cccc([N+](=O)[O-])c2)n1 | 113% | 88.9% | 90.4% | 73.2% | 120% | 93% | 83.9% | 72.6% | 99.1% | 99% |
| C#CCOc1ccc2ncnc(NCc3cccc(NC(=O)CCl)c3)c2c1 | 39.7% [8.25 µM] | 65.6% [8.25 µM] | 25.8% [8.25 µM] | 84.9% [8.25 µM] | 74.1% [8.25 µM] | 39.5% [8.25 µM] | 73.3% [8.25 µM] | 77.9% [8.25 µM] | 4.16% [8.25 µM] (active) | 3.48% [8.25 µM] (active) |
| CSc1ccc(-c2n[nH]nc2-c2cc3ccccc3s2)cc1 | 33% | 73.2% | 59.9% | 52.3% | 84.2% | 64.7% | 49.1% | 46.8% | – | 10.1% |
| COc1cc(C(=O)Oc2ccccc2OC(=O)c2cc(OC)c(OC)c(OC)c2)cc(OC)c1OC | 115% | 95.7% | 98.4% | 84.5% | 98.4% | 93.9% | 91.6% | 108% | 97.2% | 114% |
| Cn1cc(-c2nonc2-c2cn(C)c3ccc(F)cc23)c2ccccc21 | 30.6% | 47.6% | 33.8% | 26.9% | 60.6% | 38.7% | 26.2% | -2.88% (active) | – | 15.9% |
| COc1cccc(C2=NN3C(C2)c2cc(Br)cc(OC)c2OC32CCN(Cc3ccccc3)CC2)c1 (configuration not stated) | 102% | 94.8% | 98.7% | 85.3% | 108% | 102% | 90.3% | 104% | – | 106% |
| COc1ccc(Nc2c3c4c(cccc4[nH]c2=O)C(=O)c2ccccc2-3)cc1 | 40.2% | 42.3% | 40% | 30.3% | 28.6% | 24.2% | 11.7% | 23% | -0.546% (active) | 1.81% (active) |
| COc1ccc(-n2nc(C)c3c(Nc4ccc(NC(=O)Nc5cc(C(F)(F)F)ccc5F)cc4)ncnc32)cc1 | 25% | 24.1% | 44.9% | 16% | 47.5% | 25.3% | 4.88% (active) | 56.5% | 38.4% | 39.3% |
| CSc1nc2c(c(=O)[nH]1)C1(C(=O)Nc3ccccc31)c1c(nc(SC)[nH]c1=O)N2 | 105% | 108% | 102% | 87.1% | 110% | 103% | 103% | 116% | 109% | 108% |
